The values below come from PubChem BioAssay AID504451 (NMMLSC, 2011).

About 80 (4%) of roughly 2,000 compounds were called active. This is one part of a sample in which actives are shown more often than they occur. Values without a mark were called inactive.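 How the source made its calls: active means aptamer displacement above 40%, near three times the noise of non-fluorescent compounds, on plates passing quality checks; inactive means the rest.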

Beta-adrenergic receptor kinase 1 (Homo sapiens), sequence (P25098 whole entry, looked up): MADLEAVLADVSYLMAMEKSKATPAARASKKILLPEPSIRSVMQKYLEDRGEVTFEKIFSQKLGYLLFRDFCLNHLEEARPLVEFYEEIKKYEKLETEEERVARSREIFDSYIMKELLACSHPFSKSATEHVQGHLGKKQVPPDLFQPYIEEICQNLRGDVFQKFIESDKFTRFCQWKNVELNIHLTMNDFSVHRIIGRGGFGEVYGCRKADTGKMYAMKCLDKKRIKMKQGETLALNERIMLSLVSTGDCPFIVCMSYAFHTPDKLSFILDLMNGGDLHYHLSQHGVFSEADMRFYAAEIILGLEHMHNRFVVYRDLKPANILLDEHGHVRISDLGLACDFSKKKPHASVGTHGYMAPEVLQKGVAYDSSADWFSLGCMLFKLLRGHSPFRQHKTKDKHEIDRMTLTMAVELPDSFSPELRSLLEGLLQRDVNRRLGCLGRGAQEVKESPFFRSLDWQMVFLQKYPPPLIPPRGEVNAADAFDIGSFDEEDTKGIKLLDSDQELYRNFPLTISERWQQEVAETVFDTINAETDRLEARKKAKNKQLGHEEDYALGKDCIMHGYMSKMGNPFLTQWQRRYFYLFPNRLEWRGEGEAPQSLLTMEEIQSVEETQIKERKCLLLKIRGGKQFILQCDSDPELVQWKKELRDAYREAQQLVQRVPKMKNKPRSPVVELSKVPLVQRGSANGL

The assay concerns the target Beta-adrenergic receptor kinase 1 (Homo sapiens) (UniProt P25098). The assay is described as follows: GRK2 aptamer-displacing inhibitors, retest, confirmation, biochemical, cherry pick 1, bead flow cytometry (AID 504451).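 Further: negative values mostly reflect intrinsic compound fluorescence rather than true enhancement.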 As to conditions: bead-bound GRK2, FAM-aptamer displacement, at 10 µM, active compounds read high.
For `COc1ccc(N2C(=O)/C(=C/c3ccco3)C(=O)NC2=S)cc1`, the aptamer displacement was 86.6% (active).
In the case of `Cc1c(C(=O)O)cccc1-n1c(C)cc(/C=C2\C(=O)NC(=O)N(c3ccc4c(c3)OCO4)C2=O)c1C` it was 37.1%; in that of `O=C1NC(=O)N(Cc2ccco2)C(=O)/C1=C\c1cccn1CCOc1ccccc1`, 0.73%.
